Test results taken from PubChem BioAssay (Tox21).
Records with an inconclusive call do not appear. Activity calls are given as the source filed them. Unless noted, calls come from the whole dose curve; as a rule, active = well fitted curve in the direction sought with a large enough effect in the repeat runs; inconclusive = weak or mixed curves; inactive = no such curve, though single readings can be large; an effect the other way counts as inactive or inconclusive.

Key:
[1] = qHTS assay to test for compound auto fluorescence at 535 nm (green) in HEK293 cells (AID 720680)
[2] = qHTS assay to test for compound auto fluorescence at 460 nm (blue) in HEK293 cell free culture (AID 720681)
Method in brief: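 Compounds were added to cell-free DMEM with 10% FBS and fluorescence read directly. The blue channel used 405 nm excitation and 460 nm emission, with triamterene as the reference fluorophore.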

[3] = qHTS assay to test for compound auto fluorescence at 535 nm (green) in HEK293 cell free culture (AID 720682)
Method in brief: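 Steps: dispense DMEM/10% FBS into empty wells; pin in compound or DMSO; measure fluorescence at 485/535 nm. Values are fluorescein equivalents.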

[4] = qHTS assay to test for compound auto fluorescence at 590 nm (red) in HEK293 cell free culture (AID 720683)
Method in brief: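 Cell-free wells of DMEM with 10% FBS received compound, and intrinsic fluorescence was read at excitation/emission 540/590 nm. Values expressed as equivalence to Rose Bengal sodium.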

[5] = qHTS assay to test for compound auto fluorescence at 590 nm (red) in HepG2 cell free culture (AID 720684)
Method in brief: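 Compound was pinned into wells holding MEM with 10% FBS and no cells, and red fluorescence was read at Ex/Em 540/590 nm. Signal is expressed as auto fluorescence equivalency relative to Rose Bengal sodium.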

[6] = qHTS assay to test for compound auto fluorescence at 460 nm (blue) in HepG2 cell free culture (AID 720685)
Method in brief: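 Compound (23 nL) or DMSO pinned into cell-free MEM with 10% FBS; blue fluorescence read at 405/460 nm excitation/emission, expressed as auto-fluorescence equivalency to triamterene.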

[7] = qHTS assay to test for compound auto fluorescence at 535 nm (green) in HepG2 cell free culture (AID 720686)
[8] = qHTS assay to test for compound auto fluorescence at 460 nm (blue) in HepG2 cells (AID 720687)
Method in brief: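 HepG2 cells in MEM with 10% FBS, attached overnight at 37 C, were exposed to compound or DMSO for 1 hr at 37 C, 5% CO2. Blue fluorescence was read at 405/460 nm, with triamterene as reference fluorophore.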

[9] = target: Glucocorticoid receptor (Homo sapiens) (UniProt P04150); experiment: qHTS assay to identify small molecule agonists of the glucocorticoid receptor (GR) signaling pathway (AID 720691; active = well fitted activation curve with a large enough effect in the signal ratio in the repeat runs, not every such curve was filed as active; the % refers to the signal ratio)
Method in brief: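 Fluorescence intensity from LiveBLAzer B/G FRET substrate (2 h, room temperature) reports beta-lactamase expression driven by the glucocorticoid response element in GR-bla HeLa cells after 18 h compound exposure at 37 C.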

[10] = target: Glucocorticoid receptor (Homo sapiens) (UniProt P04150); experiment: qHTS assay to identify small molecule antagonists of the glucocorticoid receptor (GR) signaling pathway (AID 720692; active = well fitted inhibition curve with a large enough effect in the signal ratio in the repeat runs, not every such curve was filed as active; the % refers to the signal ratio)
Method in brief: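 HeLa GR-bla cells; cmpd + dex 5 nM final, 18 h 37 C; LiveBLAzer B/G FRET substrate 2 h RT; fluorescence intensity read. Antagonist mode, qHTS.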

[11] = qHTS assay to identify small molecule antagonists of the glucocorticoid receptor (GR) signaling pathway - cell viability counter screen (AID 720693); note: nearly all actives have a fitted effect of over 55% in size
[12] = qHTS assay for identifying genotoxic compounds that show differential cytotoxicity against isogenic chicken DT40 cell lines with known DNA damage response pathways - wild type cell line (AID 743012); note: nearly all actives have a fitted effect of over 60% in size
Method in brief: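 Wild type DT40, 300 cells/well, ~0.5 h settle at 37 C/5% CO2; compounds in DMSO added by pintool; 40 h at 37 C/5% CO2; CellTiter-Glo, 30 min RT; luminescence.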

[13] = qHTS assay for identifying genotoxic compounds that show differential cytotoxicity against isogenic chicken DT40 cell lines with known DNA damage response pathways - Rev3 mutant cell line (AID 743014); note: nearly all actives have a fitted effect of over 55% in size
[14] = qHTS assay for identifying genotoxic compounds that show differential cytotoxicity against isogenic chicken DT40 cell lines with known DNA damage response pathways - Rad54/Ku70 mutant cell line (AID 743015); note: nearly all actives have a fitted effect of over 60% in size
[15] = qHTS assay to identify small molecule antagonists of the androgen receptor (AR) signaling pathway - cell viability counter screen (AID 743033; note: nearly all actives have a fitted effect of over 45% in size)
[16] = target: Androgen receptor (Homo sapiens) (UniProt P10275); experiment: qHTS assay to identify small molecule antagonists of the androgen receptor (AR) signaling pathway (AID 743035; active = well fitted inhibition curve with a large enough effect in the signal ratio in the repeat runs, not every such curve was filed as active; the % refers to the signal ratio)
Method in brief: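 Fluorescence from a beta-lactamase FRET substrate (LiveBLAzer B/G, 2 h, room temperature) measured inhibition of R1881-stimulated signaling in GeneBLAzer AR-UAS-bla HEK293 cells exposed to compound for 16 h at 37C.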

[17] = target: Androgen receptor (Homo sapiens) (UniProt P10275); experiment: qHTS assay to identify small molecule agonists of the androgen receptor (AR) signaling pathway (AID 743036; active = well fitted activation curve with a large enough effect in the signal ratio in the repeat runs, with a control signal flat, not every such curve was filed as active; the % refers to the signal ratio)
Method in brief: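 Reporter line: GeneBLAzer AR-UAS-bla-GripTite (HEK293). Steps: plate cells, 4 h rest, add compounds, 16 h at 37C, add LiveBLAzer B/G substrate, 2 h at RT, read fluorescence.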

[18] = target: Androgen receptor (Homo sapiens) (UniProt P10275); experiment: qHTS assay to identify small molecule agonists of the androgen receptor (AR) signaling pathway using the MDA cell line (AID 743040; note: nearly all actives have a fitted effect of over 20% in size)
Method in brief: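 MDA-kb2 breast carcinoma cells carrying MMTV-luciferase (responsive to AR and GR), plated 5 h then treated 16 h with compounds at 37C, 0% CO2. Read-out was ONE-Glo luminescence after 30 min at room temperature.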

[19] = qHTS assay to identify small molecule antagonists of the androgen receptor (AR) signaling pathway using the MDA cell line - cell viability counter screen (AID 743041; note: nearly all actives have a fitted effect of over 45% in size)
Method in brief: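 MDA-kb2 AR-luc cells (MMTV-luciferase, AR/GR responsive) treated with compounds plus R1881 agonist for 16 h at 37C. CellTiter-Fluor added at 15.5 h; fluorescence read after 30 min in the same wells.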

[20] = target: Androgen receptor (Homo sapiens) (UniProt P10275); experiment: qHTS assay to identify small molecule antagonists of the androgen receptor (AR) signaling pathway using the MDA cell line (AID 743042; note: nearly all actives have a fitted effect of over 55% in size)
Method in brief: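 MDA-kb2 breast carcinoma cells carrying MMTV-luciferase (AR/GR responsive) were co-treated with compounds and the agonist R1881 for 16 h at 37C. Inhibition read as ONE-Glo luminescence; CellTiter-Fluor fluorescence measured in parallel for cytotoxicity.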
% is set by controls: 0 for no effect and ±100 for the full control effect.

Chain of Androgen receptor (Homo sapiens) (P10275 whole entry, looked up): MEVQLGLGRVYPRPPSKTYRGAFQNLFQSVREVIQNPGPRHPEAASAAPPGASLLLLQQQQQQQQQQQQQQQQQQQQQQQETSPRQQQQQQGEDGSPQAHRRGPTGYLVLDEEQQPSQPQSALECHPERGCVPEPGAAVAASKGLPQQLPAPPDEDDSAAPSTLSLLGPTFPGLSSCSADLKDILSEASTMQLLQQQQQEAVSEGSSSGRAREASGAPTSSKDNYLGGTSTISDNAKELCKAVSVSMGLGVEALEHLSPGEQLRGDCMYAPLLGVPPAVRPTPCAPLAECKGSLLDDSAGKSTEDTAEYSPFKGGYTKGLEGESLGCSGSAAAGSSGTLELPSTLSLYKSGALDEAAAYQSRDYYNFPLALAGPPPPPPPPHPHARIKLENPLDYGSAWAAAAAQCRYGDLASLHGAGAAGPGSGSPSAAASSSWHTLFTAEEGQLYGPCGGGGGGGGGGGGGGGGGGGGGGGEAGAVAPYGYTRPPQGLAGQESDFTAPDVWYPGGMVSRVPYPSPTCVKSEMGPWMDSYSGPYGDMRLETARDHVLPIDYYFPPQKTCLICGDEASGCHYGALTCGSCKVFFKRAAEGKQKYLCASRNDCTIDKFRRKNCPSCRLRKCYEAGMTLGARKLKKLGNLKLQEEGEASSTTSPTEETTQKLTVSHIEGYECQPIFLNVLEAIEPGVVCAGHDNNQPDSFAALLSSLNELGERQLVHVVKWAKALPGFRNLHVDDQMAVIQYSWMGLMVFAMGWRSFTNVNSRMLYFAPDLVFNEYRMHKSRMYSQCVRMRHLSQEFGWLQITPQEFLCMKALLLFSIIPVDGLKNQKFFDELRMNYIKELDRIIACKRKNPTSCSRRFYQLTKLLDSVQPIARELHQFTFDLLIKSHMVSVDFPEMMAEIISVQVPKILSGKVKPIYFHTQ
Chain of Glucocorticoid receptor (Homo sapiens) (P04150 whole entry, looked up): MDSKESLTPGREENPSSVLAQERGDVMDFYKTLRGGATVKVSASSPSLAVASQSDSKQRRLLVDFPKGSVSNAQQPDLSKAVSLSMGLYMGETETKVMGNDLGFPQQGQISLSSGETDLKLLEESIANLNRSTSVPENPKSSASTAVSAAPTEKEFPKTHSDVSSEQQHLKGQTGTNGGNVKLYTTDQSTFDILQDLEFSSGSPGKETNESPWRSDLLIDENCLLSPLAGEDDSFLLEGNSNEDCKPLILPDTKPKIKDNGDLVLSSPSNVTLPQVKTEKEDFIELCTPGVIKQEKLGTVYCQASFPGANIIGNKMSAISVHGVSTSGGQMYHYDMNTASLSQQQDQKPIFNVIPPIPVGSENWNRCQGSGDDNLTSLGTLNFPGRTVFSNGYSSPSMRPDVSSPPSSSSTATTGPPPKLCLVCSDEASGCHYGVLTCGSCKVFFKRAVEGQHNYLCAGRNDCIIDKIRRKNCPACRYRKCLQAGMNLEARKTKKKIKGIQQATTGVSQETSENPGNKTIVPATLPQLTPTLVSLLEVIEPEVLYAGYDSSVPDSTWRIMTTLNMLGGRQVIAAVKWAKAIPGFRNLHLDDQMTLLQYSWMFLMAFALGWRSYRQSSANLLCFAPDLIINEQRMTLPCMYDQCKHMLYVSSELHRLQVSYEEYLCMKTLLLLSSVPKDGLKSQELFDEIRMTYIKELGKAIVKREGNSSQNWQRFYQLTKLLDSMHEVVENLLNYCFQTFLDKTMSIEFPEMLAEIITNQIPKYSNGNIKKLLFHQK

CCN(C)C(=O)Oc1cccc([C@H](C)N(C)C)c1
inactive: outcome [1] | outcome [2] | outcome [3] | outcome [4] | outcome [5] | outcome [6] | outcome [7] | outcome [8] | Potency [9] | outcome [10] | outcome [11] | Potency [12] | Potency [13] | Potency [14] | Potency [15] | Potency [16] | outcome [17] | outcome [18] | Potency [19] | Potency [20]

CCCCCCCC/C=C\CCCCCCCC(=O)OCCCC
inactive: fluorescence, % of fluorescein [1] 0.0126% [at 18.6 µM] | fluorescence, % of fluorescent control [2] -0.0858% [at 18.6 µM] | activity change [3] -0.0648% [at 18.6 µM] | fluorescence, % of fluorescent control [4] 0.213% [at 18.6 µM] | fluorescence, % of Rose Bengal [5] 0.134% [at 18.6 µM] | fluorescence, % of fluorescent control [6] -0.0292% [at 18.6 µM] | fluorescence, % of fluorescein control [7] -0.0278% [at 18.6 µM] | fluorescence, % of fluorescent control [8] -0.0041% [at 18.6 µM] | Potency [9] | outcome [10] | outcome [11] | Potency [12] | Potency [13] | Potency [14] | Potency [15] | Potency [19]

Cc1nc2n(c(=O)c1CCN1CCC(c3noc4cc(F)ccc34)CC1)CCC[C@H]2O
inactive: outcome [1] | outcome [2] | outcome [3] | outcome [4] | outcome [5] | outcome [6] | outcome [7] | outcome [8] | Potency [9] | outcome [10] | outcome [11] | Potency [12] | Potency [13] | Potency [14] | Potency [15] | Potency [19]

COCCOCCOCCOCCOCCO
inactive: outcome [1] | outcome [2] | outcome [3] | outcome [4] | outcome [5] | outcome [6] | outcome [7] | outcome [8] | Potency [9] | outcome [10] | outcome [11] | Potency [12] | Potency [13] | Potency [14] | Potency [15] | Potency [19]
